Potency and activity change, negative = cytotoxic data for 39 compounds are collected here from PubChem BioAssay (NCATS).

Results filed as inconclusive are left out. Entries that show only a call come without a potency. Values without a mark were called inactive. Calls of active or inactive are those of the source. The call rests on the fitted dose curve; in most records, active means well fitted cell-killing curve with a large enough effect; inconclusive means small, poorly fitted or top-dose-only effect; inactive means no such curve, though single readings can be large or run the other way.
Potency means the concentration at half of the fitted maximal effect.

The first assay can be described thus: qHTS of pediatric cancer cell lines to identify multiple opportunities for drug repurposing: Primary screen for SJ-GBM2 cells (AID 1347091). The following applies: SJ-GBM2 viability, CellTiter-Glo luminescence, 48 h; series mostly up to 46 µM. A digest of the protocol: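 Cell viability, CellTiter-Glo luminescence; 500-1,000 cells/well, 8- or 11-point titration, 48 h compound exposure at 37 degrees C, 5% CO2. Controls: DMSO neutral, bortezomib 2.3 µM final as positive.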
A general note: qHTS replaces the single test concentration by a dilution series.
`CCCOC(=O)c1ccc(O)cc1`: the Potency result is “inactive”.
Take `O=C(O)Cc1cccc(-c2cc(CCCCCCc3ccc(O[C@H]4O[C@H](CO)[C@@H](O)[C@H](O)[C@@H]4O)c(-c4cccc(CC(=O)O)c4)c3)ccc2O[C@H]2O[C@H](CO)[C@@H](O)[C@H](O)[C@@H]2O)c1`: the activity change, negative = cytotoxic was 18.6% [at 0.597 µM].
For the compound `O=C(O)/C=C\C(=O)O`, the Potency result was “inactive”.
For the compound `CC(C(=O)O)c1ccc2c(c1)[nH]c1ccc(Cl)cc12` (stereo not drawn), the Potency entry was “inactive”.
In the case of `COc1ccc(-c2cc(=S)ss2)cc1`, the Potency entry was “inactive”.
In the case of `O=C(CCN1CCN(CCO)CC1)N1c2ccccc2Sc2ccc(C(F)(F)F)cc21`, the Potency result is “inactive”.
On to `c1ccc2sc(SN3CCOCC3)nc2c1`, for which the Potency result is “inactive”.
In the case of `O=C(OCc1ccccc1)c1ccccc1`, the Potency result is “inactive”.
For `Nc1c(CC(=O)O)cccc1C(=O)c1ccc(Br)cc1`, the Potency entry was “inactive”.
The same measure, in the same setting: then `CC(=O)c1ccc(OCC(=O)N2CCCCC2)cc1`, with “inactive”.
With `CNC(=O)c1c(I)c(NC(=O)CCCCC(=O)Nc2c(I)c(C(=O)O)c(I)c(C(=O)NC)c2I)c(I)c(C(=O)O)c1I`, the Potency result is “inactive”.
For `O=C(O)c1cc(O)c(O)c(O)c1`, the Potency result is “inactive”.
Turning to `C=CCCCCCCCCC(=O)O`, the Potency result was “inactive”.
`Cc1ccc(C(=O)c2ccc(CC(=O)O)n2C)cc1`: the Potency entry was “inactive”.
`Nc1cc(-c2ccncc2)c[nH]c1=O`: the Potency entry was “inactive”.
Still for that read-out and setting: then `Nc1nc2ccc([N+](=O)[O-])cc2s1`, with “inactive”; and `COc1ccnc2c1CCCCC2S(=O)c1nc2ccccc2[nH]1` (stereo not drawn), with “inactive”; and `N=C(N)N`, with “inactive”.
With `O=Cc1ccc(O)c(O)c1O`, the Potency result is “inactive”.
Turning to `CCCCCCCC/C=C/C(=O)O`, the Potency result was “inactive”.
Turning to `Nc1ccc(C(=O)O)c(O)c1`, the Potency result was “inactive”.
For the compound `CC1(C)S[C@@H]2[C@H](NC(=O)[C@H](N)c3ccccc3)C(=O)N2[C@H]1C(=O)O`, the Potency entry was “inactive”.
`CN(C)[C@@H]1C(=O)C(C(=O)NCN2CCCC2)=C(O)[C@@]2(O)C(=O)C3=C(O)c4c(O)cccc4[C@@](C)(O)C3C[C@@H]12` (stereo partly drawn): the Potency result was “inactive”.
Same read-out and setting: then `CCCCCCCCCCCCOCCO`, with “inactive”; and `CC(=O)SCC(CC(=O)c1ccc(C)cc1)C(=O)O` (stereo not drawn), with “inactive”; and `O=C(O)c1ccccc1Nc1cccc(C(F)(F)F)c1`, with “inactive”.
Same read-out and setting: next, `CCOc1ccc2nc(S(N)(=O)=O)sc2c1`: “inactive”; `CCCSc1ccc2nc(NC(=O)OC)[nH]c2c1`: 422 nM (active); `Cc1c(Nc2ncccc2C(=O)O)cccc1C(F)(F)F`: “inactive”.
As for `O=C(/C=C/c1ccccc1)NCCO`, the Potency entry was “inactive”.
Consider `CCCCCCOc1ccccc1C(N)=O`, for which the Potency result was “inactive”.
In the case of `CCOC(=O)c1ccccc1O`, the Potency entry is “inactive”.
Regarding `COc1cc2c3cc1Oc1cc(ccc1O)C[C@@H]1c4c(cc(OC)c(O)c4Oc4ccc(cc4)C[C@@H]3N(C)CC2)CC[N+]1(C)C`, the Potency entry was “inactive”.
For `O=C(O)Cc1ccc2c(c1)C(=O)c1ccccc1CO2`, the Potency result was “inactive”.
As to `Cc1c(N)c(=O)n(-c2ccccc2)n1C`, the Potency result was “inactive”.
As to `Clc1ccccc1-c1nc(-c2ccncc2)no1`, the Potency entry was “inactive”.
The same measure, in the same setting: next, `CC(C)(C)c1nnc(NS(=O)(=O)c2ccc(N)cc2)s1`: “inactive”; `CN1CCN(c2cc3c(nn2)Oc2ccccc2N3C)CC1`: “inactive”.
`CC(C)OC(=O)c1cc(C(=O)OC(C)C)cc([N+](=O)[O-])c1`: the Potency result is “inactive”.

A further assay in a line: qHTS of pediatric cancer cell lines to identify multiple opportunities for drug repurposing: Primary screen for A673 cells (AID 1347092). Further: nearly all actives have a fitted effect of over 45% in size. The following applies: A673 Ewing sarcoma viability, CellTiter-Glo ATP luminescence, 48 h; series mostly up to 46 µM. A digest of the protocol: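 Luminescence from CellTiter-Glo, taken after 15 min at room temperature, served as the proxy for metabolically active cells following 48 h treatment. Both potency and efficacy were taken from curves fitted to the titration data.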
Turning to `O=C(O)Cc1cccc(-c2cc(CCCCCCc3ccc(O[C@H]4O[C@H](CO)[C@@H](O)[C@H](O)[C@@H]4O)c(-c4cccc(CC(=O)O)c4)c3)ccc2O[C@H]2O[C@H](CO)[C@@H](O)[C@H](O)[C@@H]2O)c1`, the activity change, negative = cytotoxic is 10.8% [at 0.597 µM].
`O=C(O)/C=C\C(=O)O`: the Potency entry is “inactive”.
With `CC(C(=O)O)c1ccc2c(c1)[nH]c1ccc(Cl)cc12` (stereo not drawn), the Potency result is “inactive”.
The same measure, in the same setting: then `COc1ccc(-c2cc(=S)ss2)cc1`, with “inactive”; and `O=C(CCN1CCN(CCO)CC1)N1c2ccccc2Sc2ccc(C(F)(F)F)cc21`, with “inactive”.
In the case of `c1ccc2sc(SN3CCOCC3)nc2c1`, the Potency result was “inactive”.
For the compound `O=C(OCc1ccccc1)c1ccccc1`, the Potency entry is “inactive”.
On to `Nc1c(CC(=O)O)cccc1C(=O)c1ccc(Br)cc1`, for which the Potency result is “inactive”.
With `CC(=O)c1ccc(OCC(=O)N2CCCCC2)cc1`, the Potency entry was “inactive”.
With `CNC(=O)c1c(I)c(NC(=O)CCCCC(=O)Nc2c(I)c(C(=O)O)c(I)c(C(=O)NC)c2I)c(I)c(C(=O)O)c1I`, the Potency result is “inactive”.
Regarding `C=CCCCCCCCCC(=O)O`, the Potency entry is “inactive”.
As for `Cc1ccc(C(=O)c2ccc(CC(=O)O)n2C)cc1`, the Potency result was “inactive”.
For the compound `Nc1cc(-c2ccncc2)c[nH]c1=O`, the Potency result was “inactive”.
Same read-out and setting: next, `Nc1nc2ccc([N+](=O)[O-])cc2s1`: “inactive”; `COc1ccnc2c1CCCCC2S(=O)c1nc2ccccc2[nH]1` (stereo not drawn): “inactive”.
In the case of `N=C(N)N`, the Potency entry was “inactive”.
Take `Nc1ccc(C(=O)O)c(O)c1`: the Potency entry is “inactive”.
With `CC1(C)S[C@@H]2[C@H](NC(=O)[C@H](N)c3ccccc3)C(=O)N2[C@H]1C(=O)O`, the Potency result was “inactive”.
Turning to `CN(C)[C@@H]1C(=O)C(C(=O)NCN2CCCC2)=C(O)[C@@]2(O)C(=O)C3=C(O)c4c(O)cccc4[C@@](C)(O)C3C[C@@H]12` (stereo partly drawn), the Potency result was “inactive”.
In the case of `CCCCCCCCCCCCOCCO`, the Potency result was “inactive”.
For the compound `CC(=O)SCC(CC(=O)c1ccc(C)cc1)C(=O)O` (stereo not drawn), the Potency entry is “inactive”.
Same read-out and setting: next, `O=C(O)c1ccccc1Nc1cccc(C(F)(F)F)c1`: “inactive”; `CCCSc1ccc2nc(NC(=O)OC)[nH]c2c1`: 841 nM (active).
The same measure, in the same setting: next, `Cc1c(Nc2ncccc2C(=O)O)cccc1C(F)(F)F`: “inactive”.
In the case of `O=C(/C=C/c1ccccc1)NCCO`, the Potency result was “inactive”.
As to `CCCCCCOc1ccccc1C(N)=O`, the Potency result was “inactive”.
Same read-out and setting: next, `CCOC(=O)c1ccccc1O`: 1 nM (active).
As for `COc1cc2c3cc1Oc1cc(ccc1O)C[C@@H]1c4c(cc(OC)c(O)c4Oc4ccc(cc4)C[C@@H]3N(C)CC2)CC[N+]1(C)C`, the Potency result is “inactive”.
Turning to `O=C(O)Cc1ccc2c(c1)C(=O)c1ccccc1CO2`, the Potency result was “inactive”.
Still for that read-out and setting: next, `Cc1c(N)c(=O)n(-c2ccccc2)n1C`: “inactive”.
The same measure, in the same setting: then `Clc1ccccc1-c1nc(-c2ccncc2)no1`, with “inactive”.
Consider `CC(C)(C)c1nnc(NS(=O)(=O)c2ccc(N)cc2)s1`, for which the Potency result is “inactive”.
On to `CN1CCN(c2cc3c(nn2)Oc2ccccc2N3C)CC1`, for which the Potency entry is “inactive”.
As to `CC(C)OC(=O)c1cc(C(=O)OC(C)C)cc([N+](=O)[O-])c1`, the Potency entry was “inactive”.
